Source: PubChem BioAssay AID1049 (The Scripps Research Institute Molecular Screening Center, 2008)
About 780 (0.39%) of roughly 200,000 compounds were called active. Cut-off read from the data, not from the text of the source: active = TR-FRET ratio above about 2000; inactive = the rest. Many of the other results were omitted from the sample, so actives are more common in it than they were.

Assay: TR-FRET signal artefacts, primary screen, artefact control for PPARgamma SRC-2 agonist project, biochemical (AID 1049)
Details: TR-FRET artefact counter-screen; at 8 µM; active compounds read high

SMILES | TR-FRET ratio
O=C(CSc1nc2c(cnn2-c2ccc(F)cc2)c(=O)[nH]1)N1CCCCCC1 | 1460 (inactive)
Cc1cc([N+](=O)[O-])nn1CCCC(=O)Nc1cccnc1Cl | 1580 (inactive)
CCOC(=O)C1CCN(C(=O)CSc2cc(=O)n(C)c3ccccc23)CC1 | 2840 (active)
Cc1ccc(N2C(=O)C(NC(=O)c3c(F)cccc3F)(C(F)(F)F)C3=C2CC(C)(C)CC3=O)cc1 (stereo unspecified) | 1460 (inactive)
COc1ccc(C2CC(c3ccccc3)=NN2C(=O)COC(=O)COc2ccccc2)cc1 (stereo unspecified) | 1620 (inactive)
Cc1cc(=O)n2[nH]c(-c3sccc3-n3c(C)ccc3C)cc2n1 | 1620 (inactive)
CCOC(=O)c1ccc[n+](CC(=O)Nc2ccccc2OC(F)F)c1 | 1350 (inactive)
CCOC(=O)c1sc(NC(=O)COc2ncnc3ccccc23)c(C(=O)OCC)c1C | 1580 (inactive)
CCOc1ccc(N2CC(C(=O)NCCN3C(=O)S/C(=C\c4cccnc4)C3=O)CC2=O)cc1 (stereo unspecified) | 1470 (inactive)
NC(=O)CSc1oc(-c2cccs2)nc1S(=O)(=O)c1ccccc1 | 2010 (active)
CN(C)/C=C(/C(=O)c1ccccc1)S(=O)(=O)c1ccc(Cl)cc1 | 1390 (inactive)
CCC(C)(C)NC(=O)/C=C/c1cc(OC)c(OC)c(S(=O)(=O)N2CCc3ccccc32)c1 | 1580 (inactive)
C/C=N/NC(=O)CCCC(=O)N/N=C/C | 1590 (inactive)
CCC(c1nnnn1C1CCCC1)N(Cc1cccs1)Cc1cc2cccc(C)c2[nH]c1=O (stereo unspecified) | 1590 (inactive)
Nc1nnc(SCC(=O)Nc2ccc3nc(SCC(=O)Nc4ccccc4)sc3c2)s1 | 1750 (inactive)
O=C(/C=C/Nc1ccccc1OC(F)(F)F)C(F)(F)F | 1490 (inactive)
N#Cc1c(-c2ccc(Cl)cc2)c2c([nH]c1=S)CCCC2 | 2030 (active)
COc1ccc(Cl)cc1C(=O)NCc1cn(C)nc1C | 1670 (inactive)
CC(=O)Nc1ccc(S(=O)(=O)Oc2ccc(/C=N/N=C3/NC(=O)C(CC(=O)O)S3)cc2)cc1 (stereo unspecified) | 1610 (inactive)
Cc1ccc2nc(-c3cccc(Br)c3)cc(C(=O)Nn3cnnc3)c2c1 | 1400 (inactive)
O=C(CSc1c2c(nc3ccc(Cl)cc13)CCCC2)NCc1ccco1 | 2000 (active)

SMILES | TR-FRET ratio
Cc1ccc(S(=O)(=O)Nc2nc3ccccc3s2)cc1[N+](=O)[O-] | 1360 (inactive)
CCC1CO/C(=C(\C(=C(Cl)Cl)N2CCOCC2)[N+](=O)[O-])N1 (stereo unspecified) | 1690 (inactive)
CC(Sc1nnnn1C)C(=O)NC(=O)NC1CCCCC1 (stereo unspecified) | 1580 (inactive)
C/C(CC(=O)NC(C)(C)C)=N\NC(=O)c1ccco1 | 1540 (inactive)
Cc1ccc(-c2nc(C)sc2CC(=O)O)cc1 | 1600 (inactive)
CCN(CC)S(=O)(=O)c1ccc(N(C)Cc2cccc(OC)c2OC)nc1 | 1770 (inactive)
COc1ccc(Cc2nnc(NC(=O)Cc3cccs3)s2)cc1 | 1330 (inactive)
CC(=O)c1sc2nc(SCC(=O)N3CCCCC3)[nH]c(=O)c2c1C | 1990 (active)
COc1ccc(C2=NN(c3nc4ccccc4s3)C(=O)C2)cc1 | 1550 (inactive)
COc1ccc(C2/C(=C(/O)c3ccccc3)C(=O)C(=O)N2c2ncccn2)cc1OC (stereo unspecified) | 1610 (inactive)
OCC1(CCc2ccccc2)CCN(Cc2ccc3nsnc3c2)CC1 | 2040 (active)
CCN(CC)S(=O)(=O)c1cccc(-c2n[nH]c(=S)n2/N=C/c2ccc(C(=O)OC)cc2)c1 | 1510 (inactive)
CC(C)OCCCNC(=O)c1ccc(C2SCC(=O)N2Cc2ccco2)cc1 (stereo unspecified) | 1510 (inactive)
Cc1ccc(S(=O)(=O)NC(C(=O)N2CCOCCOCCOCCOCC2)c2ccccc2)cc1 (stereo unspecified) | 1360 (inactive)
O=C(CSc1nnc(SCc2ccc(Cl)cc2)s1)N/N=C/c1ccccc1Cl | 1600 (inactive)
COc1cc2c(cc1O)C(SC)=NC(C)(C)C2 | 1660 (inactive)
O=C(CSCc1ccccc1)N1CCc2ccccc21 | 1410 (inactive)
Cc1ccccc1-c1n[nH]c(=S)n1C | 1570 (inactive)
Cc1cc(Cl)ccc1OCCCC(=O)NCc1ccccn1 | 1540 (inactive)
Cc1cc(C)c(NC(=O)c2oc3ccccc3c2COc2ccccc2)c(C)c1 | 1540 (inactive)
CN(C)S(=O)(=O)c1cccc(NC(=O)COC(=O)/C=C/c2cccs2)c1 | 1590 (inactive)

SMILES | TR-FRET ratio
CN(CC(=O)N1CCN(c2ccccc2)CC1)S(=O)(=O)c1cccs1 | 1460 (inactive)
CN(C)C(CNC(=O)c1cccc(C#N)c1)c1ccco1 (stereo unspecified) | 1390 (inactive)
O=c1[nH]cnc2c1c(-c1ccccc1)cn2-c1ccc(F)cc1 | 1650 (inactive)
Cc1ccc(-n2[nH]c(C)c(/C=N/N3C(=O)c4cccc5cccc(c45)C3=O)c2=O)cc1 | 1510 (inactive)
Cc1ccc(-c2csc(SCC(=O)Nc3cc(C)on3)n2)cc1 | 1440 (inactive)
COc1ccc(NC(=O)CSc2nc(C)cs2)cc1 | 1520 (inactive)
Fc1ccc(COc2cccc(-c3n[nH]c(=S)o3)c2)cc1 | 2890 (active)
Cc1ccc(CN2CCN(Cc3ccc(OCCO)cc3)CC2CCO)o1 (stereo unspecified) | 1600 (inactive)
CC(NC(=O)COC(=O)c1cc(=O)[nH]c2ccccc12)c1ccccc1 (stereo unspecified) | 1810 (inactive)
COC(=O)CN1C(=O)N/C(=C/c2ccc(OC)c(C)c2OC)C1=O | 1240 (inactive)
O=C1NC(c2ccccc2)=NC1(Nc1ccccn1)C(F)(F)F (stereo unspecified) | 1690 (inactive)
O=C(O)/C=C/c1ccc(OCCCF)cc1 | 1530 (inactive)
COC(=O)c1cc2n(n1)CCCNC2=O | 1460 (inactive)
COc1cc2c(cc1OC)C(Nc1ccc(S(N)(=O)=O)cc1)=NC(C)(C)C2 | 2460 (active)
CCOC(=O)C1CCN(C(=O)Cn2cc(C#N)c3ccccc32)CC1 | 1470 (inactive)
Cc1cccc(OCc2ccc(C(=O)Nc3ccc(F)cc3)cc2)c1 | 1560 (inactive)
COc1ccc(OCC(=O)Nc2nnc(-c3ccco3)s2)cc1 | 2240 (active)
O=C(c1cc2sccc2n1Cc1ccc(F)cc1)N1CCc2ccccc21 | 2950 (active)
Cc1cc(N2C(=O)C(=O)/C(=C(/O)c3ccc(Cl)cc3)C2c2cccc(Br)c2)no1 (stereo unspecified) | 1980 (active)
